p97 ATPase inh: blocks human p97 ATPase activity. recombinant p97 ATPase, Kinase-Glo ATP luminescence, 3 h. inhibition, % at 8 µM. 0.42% of 220,000 active. AID 1481; in the data active = inhibition above about 15%;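 note: 0% = DMSO vehicle and 100% = wells lacking enzyme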
SUMO HTRF inh: inhibitors of human SUMOylation (UBC9); HTRF SUMOylation assay, SAE1/SAE2 + UBC9, in vitro; inhibition, % at 35 µM; 0.36% of 290,000 active; AID 2006; in the data active = inhibition above about 50%, passing the limit was not always enough
Target sequence (P63279 whole entry, looked up): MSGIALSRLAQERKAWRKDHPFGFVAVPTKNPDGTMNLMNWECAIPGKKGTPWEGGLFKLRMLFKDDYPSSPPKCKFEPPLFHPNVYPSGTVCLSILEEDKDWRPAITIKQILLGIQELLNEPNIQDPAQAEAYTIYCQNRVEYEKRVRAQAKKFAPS
DTT redox prof: compounds producing H2O2 with reducing agent – biochemical, NIH compound library profiling, artefact control for MLSCN library redox annotation, primary screen. 0.03% of 200,000 active. DTT-dependent redox cycling H2O2, phenol red/HRP absorbance; 100% = 100 µM peroxide control, 0% = buffer. activation, % at 10 µM;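 active = activation of at least 50% relative to the plate's high and low controls in the primary single-dose screen; inactive = activation below 50%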;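 note: compound incubated with DTT at 0.8 mM final as the reducing agent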
Furin inhibitor: human furin inhibition. P09958. inhibition, % at 20 µM or 30 µM. 0.061% of 220,000 active. AID 463115. purified furin, fluorogenic substrate cleavage; in the data active = inhibition above about 25%
PKD1 inh: PKD1 (human) kinase inhibition; 0.056% of 200,000 active; Q15139; PKD1 kinase fluorescence polarization assay; inhibition, % (no concentration beside the values); in the data active = inhibition above about 50%
FAS-TE inh: inhibitors of human fatty acid synthase thioesterase domain | P49327 | recombinant FAS-TE, OMFH fluorogenic substrate, fluorescence endpoint | inhibition, % at 15 µM | 0.67% of 360,000 active;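 active = compounds whose normalised, plate-corrected inhibition of enzyme fluorescence in the single-dose primary screen is 50% or more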;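 note: 0% = DMSO with enzyme and 100% = substrate without enzyme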
FAS-TE conf: FAS thioesterase (human) inhibition, confirmation; AID 624325; 45% of 2,300 active; inhibition, % at 15 µM; recombinant FAS-TE, OMFH fluorogenic substrate, fluorescence; shares compounds with FAS-TE inh;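 active = compounds inhibiting the enzyme by at least 50% at 15 µM in any one of the replicates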;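 note: 0% = enzyme with DMSO only and 100% = wells lacking enzyme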
Active calls of the source: *. Only some compounds are listed: those with a hit (about 1.2% of all), similar ones and a draw of the others.

For CCOC(=O)C1CCN(CC(C)(C)NS(=O)(=O)c2ccccc2)CC1 the results were SUMO HTRF inh 18.4 and FAS-TE inh -5.2.
`CCOc1ccc(NC(=S)N2CCc3cc(OC)c(OC)cc3C2COc2ccc3c(C)cc(=O)oc3c2)cc1` (configuration not stated) gave p97 ATPase inh 0.9, SUMO HTRF inh -10.2, DTT redox prof 1.0, Furin inhibitor -14.7, PKD1 inh 2.0, FAS-TE inh 77.7* and FAS-TE conf 6.4.
Screening Cc1cc(=O)oc2cc(OCC(=O)N3CCN(c4ccccc4)CC3)ccc12 returned FAS-TE inh 25.8.
`Cc1ccc(S(=O)(=O)Nc2ccc(-c3csc(-c4ccccc4)n3)cc2)cc1` gave p97 ATPase inh 3.4, SUMO HTRF inh -15.7, DTT redox prof 0.1, Furin inhibitor -19.8, PKD1 inh -3.1, FAS-TE inh 72.3* and FAS-TE conf 27.4.
`Cc1ccc(S(=O)(=O)N(C)C)cc1-n1c(SCC(=O)Nc2ccc(F)c(F)c2F)nc2ccccc2c1=O` gave p97 ATPase inh 0.7, SUMO HTRF inh 11.2, DTT redox prof -0.7, Furin inhibitor -12.2, PKD1 inh -0.2, FAS-TE inh 68.4* and FAS-TE conf 37.5.
COC(=O)C1=C(C(=O)OC)[C@@H]2N(Cc3ccccc3)c3ccccc3[C@@]23C[C@@H](C(=O)OC)N(C(=O)c2cc(C)oc2C)C3=N1 was read as FAS-TE inh 59.4* and FAS-TE conf 15.1.
Cc1cccn2c(=O)c(/C=C(\C#N)S(=O)(=O)c3ccccc3)c(N3CCCCC3)nc12 was read as p97 ATPase inh 3.8, SUMO HTRF inh -3.2, Furin inhibitor -17.3, FAS-TE inh 54.0* and FAS-TE conf 5.2.
`O=C1Nc2cc(Cl)c(Cl)cc2N(O)N1c1ccc(Cl)c(Cl)c1` gave p97 ATPase inh 0.3, SUMO HTRF inh 3.5, DTT redox prof 2.5, Furin inhibitor -13.7, PKD1 inh 1.4, FAS-TE inh 61.5* and FAS-TE conf 66.6*.
Screening O=C(Cn1cc([N+](=O)[O-])ccc1=O)NCc1ccc(Cl)cc1Cl returned SUMO HTRF inh 3.0, FAS-TE inh 56.1* and FAS-TE conf 54.8*.
Screening O=C(c1cccs1)N1C[C@H](O)[C@@H](n2cc(C3CC3)nn2)C[C@@H]1c1ccccc1 returned FAS-TE inh -8.0.
`C=CCN(CC=C)S(=O)(=O)c1ccc(NC(=S)NC(=O)/C=C/c2ccccc2)cc1` gave p97 ATPase inh 2.0, SUMO HTRF inh 14.6, DTT redox prof -2.4, Furin inhibitor -18.9, PKD1 inh -3.2, FAS-TE inh 56.8* and FAS-TE conf 10.1.
For COc1cccc(NC(C)C(=O)Nc2cc([N+](=O)[O-])ccc2Cl)c1 (configuration not stated) the results were p97 ATPase inh -2.1, SUMO HTRF inh -3.8, DTT redox prof -1.1, Furin inhibitor -14.5, PKD1 inh -0.2, FAS-TE inh 55.7* and FAS-TE conf 58.3*.
For Cc1cc(C)c(C)c(S(=O)(=O)ON2C(=O)c3ccccc3C2=O)c1C the results were p97 ATPase inh 2.9, SUMO HTRF inh -2.2, DTT redox prof -4.0, Furin inhibitor -27.1, PKD1 inh 2.6, FAS-TE inh 90.4* and FAS-TE conf 94.9*.
For CC(=O)NNc1nc(-c2ccccc2)cs1 the results were p97 ATPase inh 2.6, SUMO HTRF inh 6.4, DTT redox prof -0.6, Furin inhibitor -16.0, PKD1 inh 0.4, FAS-TE inh 69.6* and FAS-TE conf 54.8*.
COC(=O)c1sc2ccccc2c1NC(=O)c1ccc(S(=O)(=O)N2CCCCC2C)cc1 (configuration not stated) was read as p97 ATPase inh 2.8, SUMO HTRF inh 13.6, DTT redox prof -0.3, Furin inhibitor -11.1, PKD1 inh -4.2 and FAS-TE inh 20.0.
`COc1ccc(S(=O)(=O)n2ccc(-c3cnc(-c4ccccc4)s3)n2)cc1` gave p97 ATPase inh 0.6, SUMO HTRF inh -7.1, DTT redox prof 0.9, Furin inhibitor -18.4, PKD1 inh 0.6, FAS-TE inh 57.9* and FAS-TE conf 41.8.
`Cc1ccc(NC(=O)Nn2cnnc2)cc1Cl` gave SUMO HTRF inh 43.8 and FAS-TE inh -2.3.
For Cc1ccc2c(c1)[C@H]1[C@H](CO2)[C@H](c2ccccc2)[C@]2(C)C(=O)N(Cc3ccccc3)CC(=O)N12 the results were FAS-TE inh 20.5.
For COc1ccc(C(=O)Nc2nc3c(s2)CCCC3)cc1S(=O)(=O)N1CCCc2ccccc21 the results were p97 ATPase inh -0.5, SUMO HTRF inh -13.7, DTT redox prof 0.0, Furin inhibitor -20.1, PKD1 inh -9.9, FAS-TE inh 63.0* and FAS-TE conf 17.1.
COc1ccc(-c2nnc(SCC(=O)Nc3c(Cl)cc(Cl)cc3C(=O)O)o2)cc1 was read as FAS-TE inh -4.5.
Screening C=CCn1c(O)c(N=Nc2ccccc2[N+](=O)[O-])c2ccccc21 returned FAS-TE inh 5.5.
Cc1noc(C)c1C(=O)N1CCC2(CC1)Oc1ccc(F)cc1C(=O)C21CC(c2ccc(Cl)cc2)=NO1 (configuration not stated) was read as SUMO HTRF inh -18.5, Furin inhibitor -34.5, FAS-TE inh 93.7* and FAS-TE conf 22.3.
Screening C[C@H](CO)N1C[C@H](C)[C@@H](CN(C)S(=O)(=O)c2cccs2)Oc2ccc(NC(=O)Nc3ccc4c(c3)OCO4)cc2C1=O returned FAS-TE inh 4.5.
Screening Cc1c(Cl)c(=O)oc2cc(OCC(=O)NCc3cccs3)ccc12 returned p97 ATPase inh 2.4, SUMO HTRF inh 40.7, DTT redox prof -0.3, Furin inhibitor -11.4, PKD1 inh -2.9, FAS-TE inh 57.1* and FAS-TE conf 10.9.
For O=[N+]([O-])c1ccc(S(=O)(=O)NN=Cc2ccc(Cl)c(Cl)c2)cc1 the results were FAS-TE inh 81.2* and FAS-TE conf 88.5*.
`C[C@@H]1OC(C2CCCCC2)N(C)[C@H]2C[C@H]3c4[nH]c5ccccc5c4CCN3C[C@@H]12` (some centres not stated) gave FAS-TE inh 9.0.
`CN(CC(=O)Nc1ccc(F)cc1)C(=O)COC(=O)c1cc(S(=O)(=O)N(C)C)ccc1N1CCCC1` gave FAS-TE inh 1.3.
